Results on 25 compounds are retold here after PubChem BioAssay (NCATS).

Values joined by “and” are separate entries in the source; they are usually repeats but may differ in a detail not shown here. Equal values may be shown once. Inconclusive results are not listed. Where a call stands in place of a potency, no number is given. Active and inactive are the calls of the source. Calls come from the whole dose curve; as a rule, active = well fitted cell-killing curve with a large enough effect; inconclusive = small, poorly fitted or top-dose-only effect, or effect the other way; inactive = flat fitted curve, though single readings scatter.
Potency is the fitted concentration of half-maximal effect.

The subject of the assay is SKOV3. Description: Primary qHTS to identify gynecologic anti-cancer compounds using libraries of approved drugs and bioactive compounds (AID 1345084). Note: nearly all actives have a fitted effect of over 55% in size. The following applies: Gynecologic cancer cell panel viability, ATPlite luminescence, 48 h; series mostly up to 57.5 µM. In a few lines:
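Luminescence from the ATPlite ATP-monitoring reagent indicates viable cell number; lower signal means cytotoxicity. Cells received compound 16 h after seeding and were exposed for 48 h across five concentrations.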
On the technique in general: Quantitative high-throughput screening tests each substance at several concentrations.
For the compound `COc1cc(Nc2c(C#N)cnc3cc(OCCCN4CCN(C)CC4)c(OC)cc23)c(Cl)cc1Cl`, the Potency was 10 µM (active).
The value for `CC(C)c1ccc2oc3nc(N)c(C(=O)O)cc3c(=O)c2c1` was 7.08 µM (active); that for `c1ccc2[nH]c(-c3cscn3)nc2c1` was “inactive”; that for `Cc1cc2c(s1)Nc1ccccc1N=C2N1CCN(C)CC1` was “inactive”.
Take `Cc1cc(C2CCCCC2)n(O)c(=O)c1`: the Potency is 10 µM (active).
The value for `CC1=C(C)C(=O)C(C(CCCCCC(=O)O)c2ccccc2)=C(C)C1=O` (stereo not given) was “inactive”; that for `CC(=O)NC[C@H]1CN(c2ccc(N3CCOCC3)c(F)c2)C(=O)O1` was “inactive”; that for `NNc1nncc2ccccc12` was “inactive”.
On to `CC(S)C(=O)NCC(=O)O` (stereo not given), for which the Potency result was “inactive”.
In the case of `Cc1ccc(Nc2nccc(N(C)c3ccc4c(C)n(C)nc4c3)n2)cc1S(N)(=O)=O`, the Potency is 14.1 µM (active).
Under `Cc1c(C(=O)NN2CCCCC2)nn(-c2ccc(Cl)cc2Cl)c1-c1ccc(Cl)cc1` stands “inactive”; under `Clc1ccc(C(Cn2ccnc2)OCc2ccc(Sc3ccccc3)cc2)c(Cl)c1` (stereo not given), “inactive”.
For the compound `COCCCOc1ccnc(CS(=O)c2nc3ccccc3[nH]2)c1C` (stereo not given), the Potency result was “inactive”.
For `COc1ccccc1N1CCN(CCN(C(=O)C2CCCCC2)c2ccccn2)CC1`, the Potency entry is “inactive”.
For the compound `Cc1c(OCC(F)(F)F)ccnc1CS(=O)c1nc2ccccc2[nH]1` (stereo not given), the Potency result is “inactive”.
The value for `COc1cc2c(N3CCN(C(=O)Nc4ccc(OC(C)C)cc4)CC3)ncnc2cc1OCCCN1CCCCC1` was “inactive”.
As for `Clc1ccc(C(Cn2ccnc2)OCc2ccsc2Cl)c(Cl)c1` (stereo not given), the Potency entry was “inactive”.
`CCOC(=O)c1c(C)n(C)c2ccc(O)cc12`: the Potency entry is “inactive”.
Under `CN(C)C(=O)[C@H](O)[C@H](Cc1ccccc1)NC(=O)c1cc2cc(Cl)ccc2[nH]1` stands “inactive”; under `Cc1ccc(C(=O)c2cc(O)c(O)c([N+](=O)[O-])c2)cc1`, “inactive”.
Regarding `O=C(O)c1cccc(-c2noc(-c3ccccc3F)n2)c1`, the Potency is 10 µM (active) and 12.6 µM (active).
On to `OC(CN1CCN(c2cccc(Cl)c2)CC1)C(c1ccccc1)c1ccccc1` (stereo not given), for which the Potency result is “inactive”.
Turning to `O=C(NOCC1CC1)c1ccc(F)c(F)c1Nc1ccc(I)cc1Cl`, the Potency entry was “inactive”.
For the compound `Cc1cc(=O)c2c(O)c3c(O)cc(=O)c4c3c3c(cc(O)c1c23)C(C)(C)C=4O`, the Potency is 3.55 µM (active).
Regarding `Cc1ncc([N+](=O)[O-])n1CC(C)O` (stereo not given), the Potency entry was “inactive”.
